Entries with a potency or affinity are not part of this list. A number with no mark means an inactive call.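 Rule for the calls: active = cell killing, meaning signal decrease, with fitted half-maximal dose at or below ten times the top valid tested dose; inconclusive = poor fit, or flat curve with 30 to 70% signal loss; inactive = the rest.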
test: HeLa cell cytotoxicity, dose response, cytotoxicity control for MITF activator project, CellTiter-Glo luminescence, cherry-pick samples (AID 540259); settings: HeLa viability, CellTiter-Glo ATP luminescence, 24 h; series mostly up to 35 µM; activity change, negative = cytotoxicity: at the top concentration;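 note: 0% = DMSO neutral control and -100% = mitoxantrone positive control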

Row | SMILES | activity change, negative = cytotoxicity [%]
1 | COC(=O)c1ccc(Nc2ncnc3sccc23)cc1 | 11.5
2 | O=C(CC(Nc1ccccc1)C(=O)O)c1ccccc1 (stereo not given) | 11.1
3 | COc1ccc(-c2cn(CC3CCCCC3)nn2)cc1 | 6.96
4 | COc1ccc(/C(N)=N/OC(=O)c2cccs2)cc1OC | -1.87
5 | C/C(=N\OC(=O)Nc1ccccc1)c1ccc(C)cc1 | 13.2
6 | NC(=O)c1cnn(-c2cc(Oc3ccccc3)ncn2)c1N | 5.25
7 | O=C(Nc1cccnc1)c1cc(-c2ccc(Cl)cc2)on1 | 1.46
8 | COc1ccc(-c2ccc3oc(-c4ccsc4)cc(=O)c3c2)cn1 | 9.06
9 | COCc1ccc(-c2c(-c3ccc(OC)cc3)oc(=O)c3cc(OC)c(OC)cc23)cc1 | -8.39
10 | Cc1cc(NC(=O)Nc2ccc3c(ccn3C)c2)sn1 | 12.1
11 | COc1ccc(NC(=S)c2ccccc2)cc1 | 2.2
12 | c1ccc(COc2ccc(-c3csnn3)cc2)cc1 | 2.43
13 | COc1ccc(Br)c(C(=O)Nc2nc3ccccc3[nH]2)c1 | -2.95
14 | O=C(Nc1ccc2ccccc2c1)c1cc(F)c(F)cc1Cl | -2.11
15 | COC(=O)c1ccc(N=NN2CCCCC2)cc1 | 5.75

— PubChem BioAssay AID540259 (Broad Institute, 2011)
